Measurements: PMC7819943, “Rice protein-binding microarrays: a tool to detect cis-acting elements near promoter regions in rice”
Whole data set: some 35,000 sequences, median “fluorescence intensity (a.u.)” near 10,000, cut for the highest 2% near 52,000. The sample as a whole holds a higher share of the highest values than the screen did.

These sequences were tested against T1, OsWOX13 (Oryza sativa, UniProt Q5QMM3 1-267) (assay: protein-binding microarray (RPBM); PBS, 2% BSA, 51.3 ng/ul salmon testes DNA, 50 uM zinc acetate, 200 nM TF, 25 C, 1 h; high values mean tight binding). Settings: protein: recombinant; tags: N-terminal polyhistidine and DsRed monomer fusion (pET32a); label: CyDye5-dUTP incorporated in the synthesized complementary strand; 3' TTTTT single-stranded linker to array surface; dsDNA, one strand shown.
T1 sequence: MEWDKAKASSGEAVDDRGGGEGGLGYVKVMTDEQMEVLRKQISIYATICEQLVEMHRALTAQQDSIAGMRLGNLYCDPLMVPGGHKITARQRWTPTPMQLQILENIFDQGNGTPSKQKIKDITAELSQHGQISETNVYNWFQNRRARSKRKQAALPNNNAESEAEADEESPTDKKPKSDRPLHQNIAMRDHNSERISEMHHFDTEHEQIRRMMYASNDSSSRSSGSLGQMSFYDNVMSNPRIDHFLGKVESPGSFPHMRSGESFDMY
Outline: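 An Axon 4000B scanner gave the binding signal as per-feature fluorescence intensity in arbitrary units. This followed washing of a custom Agilent array that had been incubated for 1 h at 25 °C with 200 nM protein in PBS, 2% BSA, salmon testes DNA and 50 µM zinc acetate. The proteins were transcription factors fused at the N-terminus to polyhistidine and DsRed, expressed in E. coli BL21-CodonPlus and purified on Ni–NTA.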

**Q.** With “ATTATGTAAATTTTGACTAATGTTTAGTCGAAGTGCAAGTCGGAGTCACCTAGTGCAG” as the sequence, how does the binding signal read?
**A.** The binding signal was 8100 fluorescence intensity (a.u.).

**Q.** For “TCTTGACACCGGCCGGATTGATCTATCATCCATCCATCGACGGAGTCACCTAGTGCAG”, which binding signal is on record?
**A.** Its binding signal is 12300 fluorescence intensity (a.u.).

**Q.** Which binding signal does the source give for “CCAAATTCATTAAAATTAACAATAACAATTATATTTGTTTCGGAGTCACCTAGTGCAG” here?
**A.** Its binding signal is 10900 fluorescence intensity (a.u.).

**Q.** Which binding signal does the source give for “TCTGTTGATGAATGGATTGATTGATGGATGGATGGATGGTCGGAGTCACCTAGTGCAG” here?
**A.** The binding signal was 64100 fluorescence intensity (a.u.).

**Q.** “GAAATAATTAATTAATTTAATTAATTGATTGACACAAGTACGGAGTCACCTAGTGCAG” was tested. Which binding signal did it give?
**A.** The binding signal was 65000 fluorescence intensity (a.u.).

**Q.** How did the binding signal turn out when “TTGAATTTAAATTTAAACGTATAGTGCCTTCCCTTTTACGCGGAGTCACCTAGTGCAG” was run?
**A.** Its binding signal is 22900 fluorescence intensity (a.u.).

**Q.** How did the binding signal turn out when “GGTTGGATGGTTGGATTTGATGTGGATTTGAATTGTTATGCGGAGTCACCTAGTGCAG” was run?
**A.** Its binding signal is 7890 fluorescence intensity (a.u.).

**Q.** How did the binding signal turn out when “TACTAATTTTGAATTTAGAGCTATTAACCAATAAATTGTTCGGAGTCACCTAGTGCAG” was run?
**A.** The binding signal was 12200 fluorescence intensity (a.u.).

**Q.** For “AGTTAGTGATTATATGATTAATCTATGGTCCAAATTATCTCGGAGTCACCTAGTGCAG”, which binding signal is on record?
**A.** The binding signal was 23900 fluorescence intensity (a.u.).

**Q.** For “TTTGTTGATTTGTTTTGGTTGGATTGATCTGTCGCTTATACGGAGTCACCTAGTGCAG”, which binding signal is on record?
**A.** Its binding signal is 25500 fluorescence intensity (a.u.).

**Q.** Which binding signal does the source give for “TGTCACAGGTAAATCACTGCAATTAGCGAGTCATGGCTCACGGAGTCACCTAGTGCAG” here?
**A.** The binding signal was 8530 fluorescence intensity (a.u.).

**Q.** For “ACCTTTTCCGCGTGTTGTGTCTGTTTGTTGAAGATGAATTCGGAGTCACCTAGTGCAG”, which binding signal is on record?
**A.** Its binding signal is 3280 fluorescence intensity (a.u.).

**Q.** For “ACTGATAACTTCCAACTGATAATTGGAGAAGGAGGGTTTGCGGAGTCACCTAGTGCAG”, which binding signal is on record?
**A.** The binding signal was 12400 fluorescence intensity (a.u.).

**Q.** “GGTGACAGTTTGGTTAGTGACAAATAGTTACATTCTCGTTCGGAGTCACCTAGTGCAG” was tested. Which binding signal did it give?
**A.** The binding signal was 5070 fluorescence intensity (a.u.).

**Q.** With “TTTATACGAAAATCAATAATTATAGCAGATATCCACAAGGCGGAGTCACCTAGTGCAG” as the sequence, how does the binding signal read?
**A.** Its binding signal is 5700 fluorescence intensity (a.u.).

**Q.** “ACTAATTAGACTTAAAAGATTTGTCTCATGATTTACTCCCCGGAGTCACCTAGTGCAG” was tested. Which binding signal did it give?
**A.** Its binding signal is 56300 fluorescence intensity (a.u.).

**Q.** How did the binding signal turn out when “AGCTAATTTATGCATGCATGGATTCCGATGGAGGAGCTGTCGGAGTCACCTAGTGCAG” was run?
**A.** Its binding signal is 19400 fluorescence intensity (a.u.).

**Q.** Which binding signal does the source give for “TTGTATGAATGAGCTATTAGATTGGCTATAGATGAATTGGCGGAGTCACCTAGTGCAG” here?
**A.** The binding signal was 8950 fluorescence intensity (a.u.).

**Q.** With “AACTTATATAAGTTAAATTTAAACTTATATGTTTGTGGGGCGGAGTCACCTAGTGCAG” as the sequence, how does the binding signal read?
**A.** Its binding signal is 4170 fluorescence intensity (a.u.).

**Q.** “ACCAATCACAACCATTCTTCTTCACTTACTTTCTCTTTTCCGGAGTCACCTAGTGCAG” was tested. Which binding signal did it give?
**A.** Its binding signal is 6630 fluorescence intensity (a.u.).

**Q.** Which binding signal does the source give for “ATGATTGATTGCTTTTCCTAAATCCTAACCATGATGCTGTCGGAGTCACCTAGTGCAG” here?
**A.** Its binding signal is 65000 fluorescence intensity (a.u.).

**Q.** Which binding signal does the source give for “TACTAATTTAGAGTATTAAACATAAACTAATAATAAAAGTCGGAGTCACCTAGTGCAG” here?
**A.** Its binding signal is 9830 fluorescence intensity (a.u.).

**Q.** How did the binding signal turn out when “AGTTTCATTAAATTTAATATTAAACATATTTTGATAATATCGGAGTCACCTAGTGCAG” was run?
**A.** Its binding signal is 5680 fluorescence intensity (a.u.).

**Q.** How did the binding signal turn out when “TCGCTAATAAATCATATGATGTCATGGGCCCGAGACATCTCGGAGTCACCTAGTGCAG” was run?
**A.** The binding signal was 3380 fluorescence intensity (a.u.).

**Q.** How did the binding signal turn out when “TATGTGATTATCTTCTCCATACCATCATGTTCTAGATACGCGGAGTCACCTAGTGCAG” was run?
**A.** Its binding signal is 24900 fluorescence intensity (a.u.).

**Q.** Which binding signal does the source give for “AAAATTATATAATTATAATTTATTTTATTGCAACTTGATTCGGAGTCACCTAGTGCAG” here?
**A.** Its binding signal is 27000 fluorescence intensity (a.u.).

**Q.** With “AGCTAATACTTAATTAATCACGCGTTAATGGACTGCTCCGCGGAGTCACCTAGTGCAG” as the sequence, how does the binding signal read?
**A.** Its binding signal is 26700 fluorescence intensity (a.u.).

**Q.** Which binding signal does the source give for “TTGCTGATTGAAGCTGATACTGTCGTGAAATGAACCATGTCGGAGTCACCTAGTGCAG” here?
**A.** The binding signal was 38200 fluorescence intensity (a.u.).

**Q.** With “GACAGTTTGATTTCCTCTTGTGTTTATGCATTATTTTGTGCGGAGTCACCTAGTGCAG” as the sequence, how does the binding signal read?
**A.** The binding signal was 3640 fluorescence intensity (a.u.).

**Q.** “TTATGATATATTGATCGTAGGATTGGGATTGGGATCCTATCGGAGTCACCTAGTGCAG” was tested. Which binding signal did it give?
**A.** Its binding signal is 15800 fluorescence intensity (a.u.).

**Q.** How did the binding signal turn out when “TTGTATAAATTGCTATTAGATTGGCTATATATGAATTAGACGGAGTCACCTAGTGCAG” was run?
**A.** Its binding signal is 37500 fluorescence intensity (a.u.).

**Q.** With “CATCGAACATCATGAATTTGATTGGCTTCTACTTTCACGACGGAGTCACCTAGTGCAG” as the sequence, how does the binding signal read?
**A.** The binding signal was 17100 fluorescence intensity (a.u.).

**Q.** Which binding signal does the source give for “GCCAAATTAGATGGAAAGTTGGTTATATAGGTGTTTATATCGGAGTCACCTAGTGCAG” here?
**A.** Its binding signal is 29100 fluorescence intensity (a.u.).

**Q.** With “TGATGATTGGTTTCTTGGCCAATGGTTTGGTTGTTGTTTTCGGAGTCACCTAGTGCAG” as the sequence, how does the binding signal read?
**A.** Its binding signal is 23100 fluorescence intensity (a.u.).

**Q.** With “AGTGACCTCAATTGATCATTCCCTCATCCTTTAGTCAAGCCGGAGTCACCTAGTGCAG” as the sequence, how does the binding signal read?
**A.** The binding signal was 3990 fluorescence intensity (a.u.).

**Q.** “GTTTATTTGGGCCTGATTGGCACAGATGGTAGTGCCATGTCGGAGTCACCTAGTGCAG” was tested. Which binding signal did it give?
**A.** The binding signal was 31700 fluorescence intensity (a.u.).

**Q.** “TCCTAGGTGATCTGGGTGATTGTGAGTGAGTTTTGTTTCGCGGAGTCACCTAGTGCAG” was tested. Which binding signal did it give?
**A.** Its binding signal is 4180 fluorescence intensity (a.u.).

**Q.** How did the binding signal turn out when “GCCTAATTAATCCATGATTAACCATAAGTGCTGCAGTAACCGGAGTCACCTAGTGCAG” was run?
**A.** Its binding signal is 33500 fluorescence intensity (a.u.).

**Q.** “AGTAATTAGTATGACCACCCTAATATACGGTAGTATGGTACGGAGTCACCTAGTGCAG” was tested. Which binding signal did it give?
**A.** The binding signal was 27200 fluorescence intensity (a.u.).

**Q.** “ACTTAATTGGATAGATAAATTTAAGTTATATTTAATATGGCGGAGTCACCTAGTGCAG” was tested. Which binding signal did it give?
**A.** Its binding signal is 64900 fluorescence intensity (a.u.).

**Q.** Which binding signal does the source give for “TCTTAATAATTATTTCTTAATTAATTCTGTGCTAATTGTGCGGAGTCACCTAGTGCAG” here?
**A.** Its binding signal is 54300 fluorescence intensity (a.u.).

**Q.** For “TGTTAACCAGATTTATTATATTTGAAAATGTCACCTCCAACGGAGTCACCTAGTGCAG”, which binding signal is on record?
**A.** The binding signal was 8160 fluorescence intensity (a.u.).

**Q.** How did the binding signal turn out when “GATTAATGATTAATTAATAATATGTTAATGAGTTTTATCCCGGAGTCACCTAGTGCAG” was run?
**A.** Its binding signal is 52500 fluorescence intensity (a.u.).

**Q.** Which binding signal does the source give for “CCTAATAATTAATTAATGATGCACGAGGGATTATCCAACTCGGAGTCACCTAGTGCAG” here?
**A.** The binding signal was 53200 fluorescence intensity (a.u.).

**Q.** How did the binding signal turn out when “GGAAATTTAACTATTTGCCACTTTTAGGTTTATCAATTATCGGAGTCACCTAGTGCAG” was run?
**A.** Its binding signal is 4880 fluorescence intensity (a.u.).

**Q.** Which binding signal does the source give for “AAACAAACTAACATGGATTGATTTTCTATAGGATGGAGGGCGGAGTCACCTAGTGCAG” here?
**A.** Its binding signal is 25200 fluorescence intensity (a.u.).

**Q.** Which binding signal does the source give for “CCGTCGCCTGATGGAGCAGAATCGTGAAACACGTTGTAAGCGGAGTCACCTAGTGCAG” here?
**A.** Its binding signal is 57800 fluorescence intensity (a.u.).

**Q.** With “TCGCCAATGATTGATCGCCTCATTCCCTCCTCCTCCTCCTCGGAGTCACCTAGTGCAG” as the sequence, how does the binding signal read?
**A.** The binding signal was 57300 fluorescence intensity (a.u.).
